Molecules are shown by their SMILES. About 3,000 (1.5%) of roughly 200,000 compounds were called active.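 How the source made its calls: active means inhibition above about 50% when tested at 10 µM (limit read from the data); inactive means the rest.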 Shown is part of a subset that was picked to be rich in actives.

For this assay, the target named is Luciferin 4-monooxygenase (Photinus pyralis) (UniProt P08659). Nature of the assay: inhibition of purified FLuc reporter enzyme – biochemical, luminescence, ATPLite, artefact control for luciferase-based inhibitor screens, primary screen (AID 1006). The conditions noted are these: ATPLite firefly luciferase biochemical luminescence, 10 min; at 10 µM; hits give high values.
Sequence of Luciferin 4-monooxygenase (Photinus pyralis) (P08659 whole entry, looked up): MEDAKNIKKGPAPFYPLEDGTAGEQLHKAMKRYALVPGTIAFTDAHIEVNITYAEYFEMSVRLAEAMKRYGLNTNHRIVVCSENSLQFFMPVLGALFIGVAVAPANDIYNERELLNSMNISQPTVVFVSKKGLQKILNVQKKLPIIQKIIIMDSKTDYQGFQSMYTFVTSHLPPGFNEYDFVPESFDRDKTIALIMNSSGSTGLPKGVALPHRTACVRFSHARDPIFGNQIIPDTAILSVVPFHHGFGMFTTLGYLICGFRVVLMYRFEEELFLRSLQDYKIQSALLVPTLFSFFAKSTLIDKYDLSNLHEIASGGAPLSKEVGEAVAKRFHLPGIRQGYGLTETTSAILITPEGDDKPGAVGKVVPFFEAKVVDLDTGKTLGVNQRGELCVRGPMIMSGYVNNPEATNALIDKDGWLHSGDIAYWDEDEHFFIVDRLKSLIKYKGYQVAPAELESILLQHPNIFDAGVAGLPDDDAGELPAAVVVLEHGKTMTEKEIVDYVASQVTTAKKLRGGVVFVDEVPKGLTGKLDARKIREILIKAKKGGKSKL
Broadly, the inhibition is the relative decrease from the control value, in per cent. For `CN(c1nc2ccccc2n2c(-c3ccco3)nnc12)S(=O)(=O)c1ccccc1`, the inhibition is -2.9% (inactive).

`COc1cccc(C(=O)Nc2cccnc2)c1OC`: the inhibition was -1.1% (inactive).

Turning to `COc1cc(/C=C/C(=O)OCC(=O)N2CCOCC2)ccc1OCC#N`, the inhibition is -6% (inactive).

With `CC(C)C(=O)Nc1cccc(C(=O)Nc2ccc3c(c2)OCO3)c1`, the inhibition was 33% (inactive).

As to `O=C(CSc1nncs1)NC1CCCc2ccccc21` (centres undefined), the inhibition is -8.5% (inactive).

For `O=C(NCc1ccco1)c1cccn2c(=O)c3c4c(sc3nc12)CCCC4`, the inhibition was -5.5% (inactive).

On to `CCOC(=O)CN1CCC(c2ccccc2)CC1`, for which the inhibition was -0.7% (inactive).

For the molecule `CC(=O)c1ccc(N2CCN(S(=O)(=O)c3c(C)[nH]c(=O)[nH]c3=O)CC2)cc1`, the inhibition was -3% (inactive).

Turning to `COc1ccc(-c2csc(Cc3nc(O)cs3)n2)cc1`, the inhibition is 4.6% (inactive).

For `COc1ccc(N2CCN(C(=O)CSc3nc4cc(OC)c(OC)cc4cc3C#N)CC2)cc1`, the inhibition was -6.5% (inactive).

In the case of `FC(F)(F)c1cnc(Oc2ccccc2-c2nnc(-c3ccc(Cl)cc3)o2)c(Cl)c1`, the inhibition is -1.6% (inactive).

With `Cc1ccc(S(=O)(=O)N(NC2=NS(=O)(=O)c3ccccc32)C(=O)c2ccccc2)cc1`, the inhibition is 0.4% (inactive).

As to `Cc1ccc(-n2[nH]c(C)c(/C=N/NC(=O)c3cccc([N+](=O)[O-])c3)c2=O)cc1C`, the inhibition is 94.9% (active).

For `CC(Oc1ccc(Br)cc1Br)C(=O)NC1CCCC1` (centres undefined), the inhibition was -6.3% (inactive).

With `O=c1c2ccccc2nc(N/N=C/c2ccccc2)n1O`, the inhibition was 90.5% (active).

Turning to `CC(C)(C)c1csc(NC2=NS(=O)(=O)c3ccccc32)n1`, the inhibition was 77.2% (active).

With `Cc1ccc2nc(COc3ccc(N(C)S(=O)(=O)c4ccccc4)cc3)cc(=O)n2c1`, the inhibition is -4.2% (inactive).

As for `Cc1ccc(CN2C(=O)N/C(=C/c3cc(C)n(-c4ccccn4)c3C)C2=O)cc1`, the inhibition was 1.2% (inactive).

As to `CCC1C=C(c2ccccc2)C=CN=C1N(CC)CC` (centres undefined), the inhibition was -5% (inactive).

On to `COc1cc(CN2CCNC(=O)C2CC(=O)NCCc2ncccc2C)cc(OC)c1` (centres undefined), for which the inhibition is -1.3% (inactive).

`COc1ccc(OCC(=O)NNC(=O)c2cccc(C)c2)cc1`: the inhibition is -0.5% (inactive).

Take `CCc1ccc(OCC(=O)OCC(=O)c2c(N)n(C)c(=O)n(C)c2=O)cc1`: the inhibition was -11.1% (inactive).

In the case of `Cc1ccnc2nc(C(=O)OCC(=O)N(CC(C)C)CC(C)C)nn12`, the inhibition was -5.4% (inactive).

In the case of `CCCCOC(=O)c1[nH]c(C)c(C(=O)OC)c1C`, the inhibition is 15.4% (inactive).

In the case of `O=C(O)c1ccc(/C=N/NC(=O)c2ccc(Br)cc2)cc1`, the inhibition is 15.3% (inactive).

As to `COc1ccccc1OCc1nc2ccccc2s1`, the inhibition was 57.9% (active).

As to `Cc1cc(C(=O)N/N=C\C(Br)=C\c2ccccc2)c(C)o1`, the inhibition is 22.6% (inactive).

For `CCc1ccc(NC(=O)C(=O)N/N=C(\C)CC(=O)NCCOC)cc1`, the inhibition is 10.5% (inactive).

As for `COc1ccc(C/C(N)=N/OC(=O)c2ccco2)cc1OC`, the inhibition is -2.2% (inactive).

Regarding `COc1ccc(C(=O)Nc2ccccc2C(=O)N/N=C/c2ccccc2OC)cc1`, the inhibition is 97.8% (active).

`Cc1ccc(C(=O)Oc2coc(CSc3nnc(NC(=O)c4cccs4)s3)cc2=O)cc1C`: the inhibition is -0.1% (inactive).

As for `Cc1ccc(S(=O)(=O)/N=C(/Nc2ccccn2)c2ccc(Cl)cc2)cc1`, the inhibition was -1.5% (inactive).

Take `Cc1cccc(OCC(=O)Nc2ccccc2F)c1`: the inhibition was 6.3% (inactive).

Consider `Cc1ccc(N(CC(=O)Nc2cccc(N(C)S(C)(=O)=O)c2)S(C)(=O)=O)cc1`, for which the inhibition is 1.1% (inactive).
